This excerpt belongs to a sample that is enriched for hits.
Lassa entry inh: Lassa virus entry inhibition | hit rate 1.2% among 300,000 | Lassa virus pseudotype entry inhibition, cell reporter | Potency, µM (highest dose often 37.9 µM), inactives show at the highest dose activity change, negative = inhibition, actives largely listed as inhibitors | AID 540256; calls by dose curve; tested in HEK293 cells; note: potency is the fitted concentration of half-maximal effect; % is set by controls: 0 for no effect and ±100 for the full control effect; nearly all actives have a fitted effect of over 50% in size
VACV mCherry inh: inhibitors of vaccinia virus infection (mCherry reporter signal); Vaccinia virus mCherry reporter infection, fluorescence; Potency, µM (highest dose often 36.5 µM), inactives show at the highest dose activity change, negative = inhibition, most hits filed as inhibitors; hit rate 0.63% among 310,000; calls by dose curve; tested in A549 cells; note: potency is the fitted concentration of half-maximal effect; % is set by controls: 0 for no effect and ±100 for the full control effect; nearly all actives have a fitted effect of over 35% in size
Marburg entry inh: blocks Marburg virus binding to or entry into cells; Marburg virus pseudotyped entry inhibition, cell reporter; Potency, µM (top dose mostly 37.8 µM), without a hit: at the top dose activity change, negative = inhibition, most hits filed as inhibitors; hit rate 1.8% among 300,000; calls by dose curve; tested in HEK293 cells; note: potency is the fitted concentration of half-maximal effect; % is set by controls: 0 for no effect and ±100 for the full control effect
Shiga toxin inh: inhibitors of Shiga toxin in Vero cells. Vero cells, Shiga toxin protein synthesis inhibition reporter. inhibition, % at 38.7 µM. hit rate 9.2% among 290,000; in the data active = inhibition mostly above about 28%, no sharp cut-off; inactive = mostly below about 43%; note: 0% is about no effect
Cycloheximide cs: affects cycloheximide protein synthesis inhibition readout, counter-screen. cell reporter, cycloheximide protein synthesis inhibition counterscreen. max response, %. hit rate 12% among 300,000; in the data active = max response mostly above about 13%, no sharp cut-off; inactive = mostly below about 14%; note: read at 38.3 µM for the half of the compounds with a filed dose; 0% is about no effect
VACV Venus inh: inhibitors of vaccinia virus (Venus reporter); hit rate 0.46% among 330,000; AID 720580; Vaccinia virus Venus reporter expression, fluorescence; Potency, µM (series often up to 36.5 µM), without a hit: at the highest dose activity change, negative = inhibition, hits mostly inhibitors; calls by dose curve; tested in A549 cells; note: potency is the fitted concentration of half-maximal effect; % is set by controls: 0 for no effect and ±100 for the full control effect; nearly all actives have a fitted effect of over 30% in size
* = called active by the depositor; i = inactive; ? = inconclusive; · = no result shown; ! = not active in a repeat; [ ] = remark or other dose.

SMILES | Lassa entry inh | VACV mCherry inh | Marburg entry inh | Shiga toxin inh | Cycloheximide cs | VACV Venus inh
O=C(O)c1cc(Br)ccc1NN=C1CCCCC1 | 5% | -4% | 3% | 18 | 21* | 0%
CCc1ccc(N2C(=O)CC(N3CCN(Cc4ccc5c(c4)OCO5)CC3)C2=O)cc1 (centres undefined) | 16%[46.1 µM] | -1% | 8%[46.1 µM] | 18 | 4 | -12%
Nc1c(C(=O)c2ccc(Br)s2)oc2ccccc12 | 13% | · | ? | 37 | 23* | ·
COCc1nc2oc3ccc(C)cc3c(=O)c2cc1C(=O)OC | ? | -5% | ? | 42 | 23* | -16%
COc1ccc2nc(N3CCN(C(=O)CS(=O)(=O)c4ccc(C)cc4)CC3)sc2c1 | -30%[46.1 µM] | ? | · | · | · | ?
O=C(OCc1ccccc1)N1CCc2ccccc21 | ? | i | ? | 82* | 43* | -20%
Cc1cc(=O)[nH]c(SCC(=O)Nc2nc(-c3ccccc3)cs2)n1 | -28% | -8% | 15% | 19 | -3 | 11%
Cc1cccc(-c2cccc(NC(=O)C3CCCN(C(=O)c4cccnc4)C3)c2)c1 (centres undefined) | · | · | · | -4 | 2 | ·
O=C1C2C3CCC(C3)C2C(=O)N1c1ccc(OS(=O)(=O)c2ccccc2)cc1 (centres undefined) | ? | -25% | ? | 78* | 33* | -26%
Cc1nc(NC(=O)CN2CCN(c3ccccc3F)CC2)sc1C(=O)N(C)C | · | · | · | 7 | -1 | ·
O=C(Nc1ccc(Nc2ccccc2)cc1)C1CC1 | ? | -6% | 1%[46.1 µM] | 50 | 21* | -9%
COc1ccc(-c2nc3cc(C)ccc3cc2CN(C(=O)c2cc(C)nn2C)C2CC2)cc1OC | · | -14% | · | · | · | -17%
O=C(Cc1ccc2ccccc2c1)NO | · | -10% | · | · | · | -9%
Cc1cc(C)nc(NS(=O)(=O)c2ccc(NCN3C(=O)c4ccccc4C3=O)cc2)n1 | · | ? | · | · | · | 1%
O=C1CCC/C1=C/Nc1cccc(F)c1 | 6% | -1% | 17% | 53* | 16* | -4%
O=C(Nc1ccc(N=Nc2ccccc2)cc1)c1ccc(Cl)cc1Cl | -21% | -14% | -7% | -11 | 0 | -10%
COc1ccc(N2CCN(c3ncnc4c3[nH]c3ccccc34)CC2)cc1 | ? | · | ? | -16 | -1 | ?
CCOC(=O)c1ccc(NC(=O)c2ccccc2)cc1 | 11% | i | ? | 81* | 49* | -7%
COC(=O)C1=C(CS(=O)(=O)c2cc(Cl)ccc2OC)NC(=O)NC1c1ccccc1 (centres undefined) | 6%[46.1 µM] | -8% | -5%[46.1 µM] | · | · | -9%
CC(/C=N/NC(=O)Cn1nnc(N)n1)=C\c1ccc(C(C)C)cc1 | -3% | 5% | 3%[46.1 µM] | 77* | 24* | -16%
CSc1ccccc1OCc1cc(C(=O)NCCN2CCCC(O)C2)no1 (centres undefined) | 1% | -13% | -2% | -7 | 10 | -8%
Oc1ccccc1N=Cc1sc2ccccc2c1Cl | -28% | ? | ? | 29* | 40* | -19%
Cc1cc(OCC(=O)N2CCCC2)ccc1Cl | ? | · | 11% | 52* | 23* | ·
O=C(NCc1ccco1)Nc1ccc(Br)cc1 | 19% | · | ? | 66* | 21 | -27%
COc1ccc(C(=O)CCc2nc3ccccc3s2)cc1 | 6% | -24% | 29% | 41* | 50* | -10%
SMILES | Lassa entry inh | VACV mCherry inh | Marburg entry inh | Shiga toxin inh | Cycloheximide cs | VACV Venus inh
CCOc1ccc(-n2c(SCC(=O)Nc3cccc(Cl)c3)nc3c(oc4ccccc43)c2=O)cc1 | ? | -3% | -22%[46.1 µM] | · | · | -3%
Cc1ccc(S(=O)(=O)N2CCN(c3nc(-c4cccs4)nc4ncccc34)CC2)cc1 | · | -22% | · | · | · | ?
COC(=O)c1ccc(COC(=O)C2CCN(S(=O)(=O)c3ccc(C)c(C)c3)CC2)o1 | 0% | -14% | ? | · | · | -13%
Cc1ccc(COc2ccc3c(c2)OCO3)cc1 | ? | -9% | -32%[46.1 µM] | 97* | 31* | 12%
CN1C(=O)/C(=C\N2CCc3ccccc32)C(=O)NC1=S | 10% | 0% | 0% | 14 | 13* | 32%
O=C(c1cc2cc(Br)ccc2oc1=O)N1CCCC1 | -7% | · | 0% | 1 | -2 | ·
O=C(NCc1ccccn1)Nc1cccc(Cl)c1Cl | · | · | · | 35 | 59* | ·
N/C(=C\C(=O)c1cc(Cl)ccc1O)C(Cl)(Cl)Cl | · | -29% | · | 24 | 13* | ?
CCCc1cc(C(=O)Nc2cccc(Cl)c2)no1 | · | -15% | · | 82* | 23* | 0%
O=C1c2ccccc2NC(c2cnc3ccccc3n2)N1O (centres undefined) | ? | -19% | ? | 71* | 49* | -13%
S=C(NCCCN1CCOCC1)N1CCN(c2nc(-c3ccccc3)cs2)CC1 | ? | ? | ? | 10 | 2 | ?
C[C@@H]1CC[C@H]2C(=O)O[C@@H](COc3ccc(C(C)(C)C)cc3)CN2[C@H]1c1ccc(Br)cc1 | -26%[14.3 µM] | · | ? | · | · | ·
Cc1ccccc1Cn1ccc(-c2ccc3c(c2)OCO3)n1 | ? | · | 7% | 74* | 60* | ·
Cc1ccc(N=Cc2ccc(N(C)C)cc2)cc1 | -3% | · | -3% | -12 | 7 | 3.5µM*
O=C(CSc1ncccc1-c1nc2ccccc2[nH]1)N1CCCCC1 | 5% | · | -3% | 79* | 34* | ·
CN(C(=O)CSc1nc2ccccc2n1Cc1cccc(C(F)(F)F)c1)c1ccccc1 | ? | -19% | · | · | · | -13%
Cc1ccc2c(CC(=O)N3CCc4ccccc43)coc2c1 | -24% | -11% | ? | 100* | 23* | -10%
Cc1ccc(CC(=O)Nc2ncc([N+](=O)[O-])s2)cc1 | · | -26% | · | 61 | 30* | ?
O=C(NC(=S)NCCC1=CCCCC1)c1ccco1 | 26%[46.1 µM] | i | ? | 107* | 37* | -13%
Nc1ccn(Cc2cccc(F)c2)n1 | · | -22% | · | 11 | -5 | -8%
CCC1CCCCN1C(=O)c1cc(-c2ccc(Cl)c(Cl)c2)on1 (centres undefined) | 68%[14.3 µM] | -11% | 7% | 94* | 39* | -8%
N#Cc1cc(-c2ccccc2)nc(Oc2ccc(Cl)cc2)n1 | -3% | -11% | -2% | -1 | -5 | -6%
CCCCC(=O)NCc1ccc2c(c1)cc(C)n2C | -41% | · | 9% | 52* | 14 | ·
COc1ccc(NC(=O)c2cccc(OS(=O)(=O)N(C)C)c2)cc1 | ? | i | ? | 105* | 44* | -14%
Cc1csc(-c2cccnc2)n1 | ? | -15% | 0% | 12 | -2 | -18%
